# Screens as filed in PubChem.
# Shown is part of a subset that was picked to be rich in hits.
# Cruzain inh Det – inhibitors of Trypanosoma cruzi cruzain with detergent. P25779. 0.43% of 200,000 active. purified cruzain, Z-FR-AMC fluorescence, 0.01% Triton. Potency, µM, most hits filed as inhibitors; further: nearly all actives have a fitted effect of over 40% in size
# Target sequence (P25779 123-467 limits assumed): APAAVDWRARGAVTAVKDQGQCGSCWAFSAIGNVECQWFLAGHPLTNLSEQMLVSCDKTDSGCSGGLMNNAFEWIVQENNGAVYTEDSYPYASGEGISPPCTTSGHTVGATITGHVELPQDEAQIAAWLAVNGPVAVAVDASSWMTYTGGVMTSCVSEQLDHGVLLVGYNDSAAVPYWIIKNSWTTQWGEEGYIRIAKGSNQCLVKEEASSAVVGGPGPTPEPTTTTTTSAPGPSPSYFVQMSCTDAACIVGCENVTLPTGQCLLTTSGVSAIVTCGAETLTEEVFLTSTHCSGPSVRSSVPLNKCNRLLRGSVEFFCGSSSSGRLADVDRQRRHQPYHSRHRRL
#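 Steps: dispense cruzain (1.5 nM final) in acetate buffer pH 5.5 with DTT and 0.01% Triton X-100; pin-transfer compounds; incubate 15 min RT; add Z-FR-AMC (2 uM final); read fluorescence every 30 s, using the 60 s intensity change.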
# Cruzain inh noDet – inhibitors of Trypanosoma cruzi cruzain without detergent; P25779; purified cruzain, Z-FR-AMC fluorescence, no detergent; Potency, µM, usual class: inhibitors; 2.3% of 200,000 active; AID 1476; further: nearly all actives have a fitted effect of over 40% in size
#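 Detergent-free condition (0.00005% Triton X-100) in acetate buffer pH 5.5 with DTT. 1.5 nM enzyme and compound were pre-mixed 15 min, then 2 uM Z-FR-AMC substrate added; reaction progress from fluorescence change between first and third reads (60 s).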
# Giardia FBPA inh – Giardia lamblia aldolase inhibition; A8B2U2; purified Giardia FBPA; Potency, µM (top dose mostly 59.6 µM), actives largely listed as inhibitors; 0.71% of 290,000 active; AID 2451; further: nearly all actives have a fitted effect of over 55% in size
# Target sequence (A8B2U2 whole entry, looked up): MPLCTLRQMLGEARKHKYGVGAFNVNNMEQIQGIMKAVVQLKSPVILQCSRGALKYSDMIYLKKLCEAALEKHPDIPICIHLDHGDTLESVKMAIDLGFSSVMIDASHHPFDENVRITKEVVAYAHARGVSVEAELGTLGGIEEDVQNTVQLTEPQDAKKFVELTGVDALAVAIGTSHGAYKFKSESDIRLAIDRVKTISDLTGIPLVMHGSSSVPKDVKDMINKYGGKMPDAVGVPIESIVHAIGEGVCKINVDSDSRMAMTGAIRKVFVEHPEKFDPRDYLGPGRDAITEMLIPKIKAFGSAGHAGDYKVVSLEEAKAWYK
#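 40 nM FBPA preincubated 10 min at RT with compound (up to 57.5 uM final), then substrate plus GAPDH/TPI/NAD/arsenate coupling and diaphorase/resazurin added. Fluorescence read after 20 min at RT, 525/598 nm.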
# Numbers stand for hits; n = inactive; u = inconclusive; x = no result given; ! = not confirmed by another sample; [ ] = dose if it differs, or a comment. The call rests on the fitted dose curve; in most records, active means well fitted curve in the direction sought with a large enough effect; inconclusive means small, poorly fitted or top-dose-only effect, or another doubt; inactive means no such curve, though single readings can be large; an effect the other way counts as inactive or inconclusive.
SMILES,Cruzain inh Det,Cruzain inh noDet,Giardia FBPA inh
COc1cccc(CNC(=O)c2cc3c(s2)-c2c(C)cccc2OC3)c1,n,u,x
COC(=O)C/C=C\[C@H](C)[C@@H](OC)c1ccccc1Br,x,x,n[12.9 µM]
O/N=C/c1c[nH]c2ccccc12,n,n,n
Cc1ccc(CCNC(=O)c2sc3ncccc3c2-n2c(C)ccc2C)cc1,n,n,x
CC(C)N1C(=O)C(O)(c2c[nH]c3ccccc23)c2ccccc21 (stereo not given),n,n,x
CSc1nc2ccccc2cc1/C=C(\C#N)c1ccc(Cl)c(Cl)c1,n,25.1µM,n
NS(=O)(=O)c1ccc(NC(=S)NCC2CCCO2)cc1 (stereo not given),n,n,n
Cc1cc(C(=O)COc2cccc(-n3cnnn3)c2)c(C)n1-c1ccccc1,n,20µM,n
CN(C)c1ccc(N=Cc2nc(-c3ccccc3)oc2OC(=O)c2ccccc2)cc1,n,u,n
COc1ccc(CCNC(=O)c2ccc3c(c2)N(Cc2ccc(C)cc2)CCS3)cc1OC,n,n,x
COC(=O)[C@@H]1CC[C@H](C)[C@@H](c2ccc(C)cc2)N1C(=O)c1ccc(/C=N\O[C@@H](C)CN2CCCc3nc(C)c(C)cc32)cc1,x,x,n[12.9 µM]
Cc1ccc(C2C(C=Nc3c(C)n(C)n(-c4ccccc4)c3=O)=C(c3ccccc3)Oc3ccccc32)cc1 (stereo not given),n,7.9µM,n
C[C@@H](c1ccccc1)N1C(=O)[C@H]2[C@H]3[C@H](O)[C@H](O)C/C(=N/NC(=O)OCc4ccccc4)[C@@H]3CC[C@@H]2C1=O,x,x,n[12.9 µM]
Cc1ccc(F)c(C2C3C=CCC(C)C3C(=O)N2Cc2ccccc2)c1 (stereo not given),x,x,n
CCC(C(=O)NC1CCC(C)CC1)n1nc(C)c2sc3ccccc3c2c1=O (stereo not given),n,n,x
CCCCOCCCn1c(-c2ccco2)nc2nc3ccccc3nc21,28µM,u,n
CC(NC(=O)CN(c1ccc(Cl)cc1Cl)S(=O)(=O)c1ccccc1)c1ccccc1 (stereo not given),n,n,x
CC(=O)Oc1oc(-c2ccccc2)nc1/C=N/c1ccccn1,14.1µM,12.6µM,n
COc1ccc(C)cc1S(=O)(=O)NCC(c1cccs1)S(=O)(=O)c1ccc(C)cc1 (stereo not given),n,n,x
Cc1ccc(C)c(N2CCN(S(=O)(=O)c3cc(C(=O)Nc4cc(Cl)cc(Cl)c4)ccc3F)CC2)c1,n,n,x
CC[C@H](C)[C@H](NC(=O)[C@H](C)NC(=O)[C@H](CC(=O)O)NC(=O)[C@H](CO)NC(=O)[C@@H](N)Cc1cnc[nH]1)C(=O)N[C@@H](Cc1ccccc1)C(=O)N[C@H](C(=O)N[C@@H](CCC(N)=O)C(=O)N[C@@H](CCC(N)=O)C(=O)N[C@@H](Cc1ccc(O)cc1)C(=O)N[C@@H](CO)C(=O)N[C@@H](CCCCN)C(=O)N[C@@H](CC(C)C)C(=O)N[C@@H](CC(C)C)C(=O)N[C@@H](C)C(=O)N[C@@H](CCCCN)C(=O)N[C@@H](CC(C)C)C(=O)N[C@@H](C)C(=O)N[C@@H](CC(C)C)C(=O)N[C@@H](CCC(N)=O)C(=O)N[C@@H](CCCCN)C(=O)N[C@@H](Cc1ccc(O)cc1)C(=O)N[C@@H](CC(C)C)C(=O)N[C@@H](C)C(=O)N[C@@H](CO)C(=O)N[C@H](C(=O)N[C@@H](CC(C)C)C(=O)NCC(=O)N[C@@H](CO)C(=O)N[C@@H](CCCNC(=N)N)C(=O)N[C@H](C(=O)N[C@@H](CO)C(=O)N1CCC[C@H]1C(=O)N1CCC[C@H]1C(=O)N1CCC[C@H]1C(N)=O)[C@@H](C)O)[C@@H](C)CC)[C@@H](C)O,x,x,n
O=C(O)[C@@H]1[C@H](C(=O)O)[C@H]2C(=O)C=C[C@H]1N2Cc1ccccc1,n,n,x
C[C@H](NC(=O)CNC(=O)[C@@H](NC(=O)[C@H](Cc1ccccc1)NC(=O)CNC(=O)CNC(=O)[C@@H](N)Cc1ccccc1)[C@@H](C)O)C(=O)N[C@@H](CCCN=C(N)N)C(=O)N[C@@H](CCCCN)C(=O)N[C@@H](CO)C(=O)N[C@@H](C)C(=O)N[C@@H](CCCN=C(N)N)C(=O)N[C@@H](CCCCN)C(N)=O,x,x,n
CC(C)[N+]1(C)[C@@H]2CC[C@H]1CC(OC(=O)[C@@H](CO)c1ccccc1)C2 (stereo not given in full),n,n,n
COc1cc2ccc(=O)oc2cc1OCC(O)C(C)(C)O (stereo not given),x,x,n
SMILES,Cruzain inh Det,Cruzain inh noDet,Giardia FBPA inh
S=c1c2c(nc3nc[nH]n13)CCC2,x,x,2.5µM
CCOC(=O)c1c(-c2ccc(C)o2)csc1NC(=S)NC(=O)c1cccs1,n,25µM,n
Cc1ccc(C(=O)c2c(C)oc3c2C(=O)C(=O)c2ccccc2-3)cc1,n,u,0.629µM
N#C/C(=C\c1ccc(-c2ccccc2[N+](=O)[O-])o1)C(=O)Nc1nc(-c2cccs2)cs1,n,6.3µM,n
Cc1ccc2c(c1)N(C(=O)N1CCC(C(=O)NCCC3=CCCCC3)CC1)CC(C)O2 (stereo not given),n,n,x
COc1ccccc1C(CC(=O)Nc1ccc(Cl)cc1)c1ccc(OC(C)C)cc1 (stereo not given),n,3.2µM,n
Cc1cc(C)c2sc(NNC(=O)c3ccc(S(=O)(=O)N4CCc5ccccc5C4)cc3)nc2c1,n,6.3µM,u
O=C(c1cnc(N2CCCCC2)c2ccccc12)N1CCN(c2cccc(Cl)c2)CC1,n,n,x
CC1CCc2c(nc3nc[nH]n3c2=O)C1 (stereo not given),n,n,n
CCNc1ncc2nc(C)c(=O)n(C[C@H]3CCCO3)c2n1,20µM,u,n
COc1ccccc1NS(=O)(=O)c1cc(NC(C)=O)ccc1N1CCCCC1,x,x,n
O=C(OCC(=O)c1ccc(Cl)cc1Cl)c1ccc2c(c1)C(=O)N(c1cccc3ncccc13)C2=O,n,20µM,n
O=C(CSc1nnc(-c2ccncc2)o1)c1ccc2c(c1)OCCO2,x,x,n
CCN(CC)CCCN1C=C2C(=O)C(C)(OC(=O)c3cccs3)C(=O)C=C2C=C1CCCC(=O)OC (stereo not given),x,x,n[12.9 µM]
COCCNC(=O)Cn1cc(S(=O)(=O)N2CCN(c3ccccc3F)CC2)c2ccccc2c1=O,x,x,n
Nc1c(-c2cccc([N+](=O)[O-])c2)nc2ccccn12,n,20µM,n
Cc1cc(C(=O)CSc2nnc(-c3ccc(F)cc3)o2)c(C)n1CC1CCCO1 (stereo not given),n,n,n
Cc1cccc2cc(C#N)c(NCCNC(=O)COc3ccccc3)nc12,x,x,16µM
Cc1cc([P+](=O)O)c(C)n1-c1ccc(Br)cc1,n,20µM,n
Nc1c(-c2cccs2)cnn1-c1nc(-c2ccc(Cl)cc2Cl)cs1,n,25µM,n
Cc1c(CN2CCCCC2)c(O)n(CCCO)c(=O)c1C#N,n,n,u
CC(=O)NC1=C(N(C)C2CCS(=O)(=O)C2)C(=O)c2ccccc2C1=O (stereo not given),n,n,0.126µM
COC(=O)c1cc(=O)n(CCc2ccc(OC)cc2)c(=Nc2ccc(F)c(Cl)c2)s1,n,n,n
CCC1CC=CC2C1C(=O)N(Cc1ccccc1)C2c1cc(C)ccc1F (stereo not given),x,x,n
COC(=O)c1cc(=O)n(Cc2ccc3c(c2)OCO3)c(=Nc2ccc(F)c(Cl)c2)s1,n,20µM,n
SMILES,Cruzain inh Det,Cruzain inh noDet,Giardia FBPA inh
COC(=O)C1=C(C)OC(N)=C(C#N)C1c1c(C)nn(-c2ccccc2)c1Cl (stereo not given),n,n,n
Cc1ccc(N=C2NC(=O)/C(=C/c3cccs3)S2)cc1C,n,u,n
CC(=O)c1cccc(NC(=O)CCc2c(C)nc3c(-c4ccc(F)cc4)c(C)nn3c2C)c1,n,n,x
Cc1cc(C)nc(NC(=NCCc2c[nH]c3ccccc23)NC(=O)c2ccco2)n1,n,u,n
CC(=O)N=Cc1c(C)c(C#N)c(=O)n(C)c1O,x,x,8.9µM
Cc1c(N=Cc2cccs2)c(=O)n(-c2ccccc2)n1C,n,n,n
C#CCCCO/N=C1/C[C@@H](O)[C@@H](O)[C@@H]2[C@@H]3C(=O)N(c4cccc(Oc5ccccc5)c4)C(=O)[C@H]3CC[C@@H]12,x,x,n[12.9 µM]
COc1ccc(Cn2c(O)c(C=Nc3ccc(OC)cc3)c3ccccc3c2=O)cc1,n,13µM,n
O=C(O)CCC[C@H](O)\C=C/C=C/C=C/[C@H](O)C/C=C\CCCCCO,n,n,n
C=CCn1c(NS(=O)(=O)c2ccccc2)c(S(=O)(=O)c2ccc(C)cc2)c2nc3ccccc3nc21,n,u,0.14µM
CCNc1ncc2ncc(=O)n(C[C@H]3CCCO3)c2n1,n,n,n
Cc1cc(C(=O)CSc2nnc(-c3ccc(F)cc3)o2)c(C)n1CC1COc2ccccc2O1 (stereo not given),n,15.8µM,n
Cc1coc2cc3oc(=O)c4c(c3cc12)CCC4,n,n,n
O=c1c(N2CCN(c3cccc(Cl)c3)CC2)csc2ccc(Cl)cc12,n,n,x
CC(C)[C@@H]1NC(=O)[C@H](CCCCN)NC(=O)[C@@H](Cc2c[nH]c3ccccc23)NC(=O)[C@H](Cc2ccc(O)cc2)NC(=O)[C@@H](NC(=O)[C@H](N)Cc2ccccc2)CSSC[C@@H](C(=O)N[C@@H](Cc2c[nH]c3ccccc23)C(N)=O)NC1=O,x,x,n
COc1cc(OC)c(NC(=O)c2ccc3c(c2)N(Cc2ccc(C)cc2)CCS3)cc1Cl,n,7.9µM,x
CC(NC(=O)c1cccc(NC(=O)c2nsc3ccccc23)c1)c1ccccc1 (stereo not given),n,n,x
O=C1OCC2=C1C(c1ccc(F)cc1)Sc1ccccc1N2 (stereo not given),n,n,n
COc1ccc2[nH]c3c(c2c1)CCNC3=O,n,n,n
COc1cc2ccc(=O)oc2cc1O,25µM!,32µM,n
CC(=O)Nc1c(S(=O)(=O)c2ccccc2)c2nc3ccccc3nc2n1Cc1ccccc1,n,n,n
Cc1ccccc1NC(=O)Cn1c(=O)n(Cc2ccco2)c(=O)c2cccnc21,n,n,x
